Assay outcomes: PubChem BioAssay, National Center for Advancing Translational Sciences (NCATS)
Hits are enriched below; roughly 18% of the tested compounds scored in any of these assays.
VDR inhibitor: inhibitors of human vitamin D receptor; VDR-SRC2-3 peptide fluorescence polarization, 2 h; Potency, µM, without a hit: max response, negative = inhibition, actives largely listed as inhibitors; 0.93% of 400,000 active; AID 504847
Target sequence (P11473 whole entry, looked up): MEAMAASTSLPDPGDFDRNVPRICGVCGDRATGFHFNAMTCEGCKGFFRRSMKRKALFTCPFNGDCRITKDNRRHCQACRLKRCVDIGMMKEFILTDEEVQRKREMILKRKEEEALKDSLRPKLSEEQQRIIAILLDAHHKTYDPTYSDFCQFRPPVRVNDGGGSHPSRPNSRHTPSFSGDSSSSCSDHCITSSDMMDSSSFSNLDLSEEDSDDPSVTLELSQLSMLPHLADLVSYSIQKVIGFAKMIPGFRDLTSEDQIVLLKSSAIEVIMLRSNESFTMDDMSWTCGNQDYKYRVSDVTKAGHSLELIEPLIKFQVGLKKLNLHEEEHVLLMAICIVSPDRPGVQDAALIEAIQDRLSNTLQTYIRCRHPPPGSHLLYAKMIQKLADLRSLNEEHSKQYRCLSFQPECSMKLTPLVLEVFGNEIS
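FP read-out; VDR + SRC2-3 coactivator peptide; 23 nl compound by pintool; 2 h RT incubation; reagents held at 4 deg C, protected from light.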
GCN5L2 inh: GCN5L2 (KAT2A) acetyltransferase inhibition; Q92830; GCN5L2 HAT assay, ThioGlo1 CoA-SH fluorescence; Potency, µM (titrated, usually from 58.9 µM), inactives show at the highest dose activity change, negative = inhibition, most hits filed as inhibitors; 0.21% of 390,000 active
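GCN5L2 (20 nM) in 50mM HEPES pH 7.5, 0.1mM EDTA, 0.01% Tween-20 preincubated 15 min with compounds at room temperature. Reaction started with H3(1-25) 75uM, acetyl-CoA 70uM, ThioGlo1 50uM; CoA-thiol fluorescence (Ex340/Em540) read at 0 and 20 min.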
PLK1 PBD block: PLK1 (human) polo-box domain binding inhibition; P53350; Plk1 PBD binding of FITC phosphopeptide, fluorescence polarization; Potency, µM, inactives show max response, negative = inhibition, actives largely listed as inhibitors; 2.8% of 360,000 active; AID 720504; further: series mostly up to about 57 µM; nearly all actives have a fitted effect of over 65% in size
DT40 TDP1 CPT: DT40-hTDP1 cell growth loss with CPT. Potency, µM (titrated, usually from 46.2 µM), for inactives: top-dose activity change, negative = growth inhibition, usual class: inhibitors. 12% of 420,000 active. chicken DT40 Tdp1-/-;hTDP1 cells + 20 nM CPT, ATP luminescence, 48 h; further: nearly all actives have a fitted effect of over 55% in size
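Cell growth measured by CellTiter-Glo luminescence after a minimum 48 h, 37 C compound exposure with 20 nM CPT in Tdp1-knockout DT40 cells stably expressing hTDP1, seeded 400/well; qHTS titration format.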
TDP1 inh: TDP1 (human) enzyme inhibition. Q9NUW8. recombinant TDP1, AlphaScreen DNA substrate cleavage. Potency, µM (highest dose often 130 µM), for the others: at the top dose activity change, negative = inhibition, actives largely listed as inhibitors. 0.28% of 350,000 active. AID 485290; further: nearly all actives have a fitted effect of over 40% in size
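Here, a 5' biotin and 3' phosphotyrosine-FITC DNA oligonucleotide reports Tdp1 activity: intact substrate bridges AlphaScreen beads, while cleavage leaves a 3' phosphate and drops signal. All incubations at room temperature.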
TDP1 cell noCPT: qHTS for Inhibitors of human tyrosyl-DNA phosphodiesterase 1 (TDP1): qHTS in cells in absence of CPT; 15% of 420,000 active; AID 686978, 2013; Potency, µM (titrated, usually from 46.2 µM), without a hit: at the top dose activity change, negative = growth inhibition, usual class: inhibitors; DT40 Tdp1-/- hTDP1 cells, no CPT, ATP luminescence, 48 h; further: nearly all actives have a fitted effect of over 55% in size
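DT40 Tdp1-/-;hTDP1 cells, no CPT (DMSO vehicle only), 400 cells/well; compounds pin-transferred; ≥48 hr, 37 °C; CellTiter-Glo 30 min RT dark, luminescence read.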
* = called active by the depositor; u = inconclusive; x = no result shown; [ ] = another dose, or the depositor's remark. The call rests on the fitted dose curve; in most records, active means well fitted curve in the direction sought with a large enough effect; inconclusive means small, poorly fitted or top-dose-only effect, or another doubt; inactive means no such curve, though single readings can be large; an effect the other way counts as inactive or inconclusive. On the % scale 0 is the no-effect control and ±100 the full control effect; potency means the concentration at half of the fitted maximal effect.

SMILES	VDR inhibitor	GCN5L2 inh	PLK1 PBD block	DT40 TDP1 CPT	TDP1 inh	TDP1 cell noCPT
CSc1ccc(CN2CCC2(C)C(=O)Nc2cccc(NS(C)(=O)=O)c2)cc1 (stereo not given)	x	x	2.8%	18.4µM*	x	23.1µM*
C=CCOC(=O)C1C(C(=O)O)C2(Cl)C(Cl)=C(Cl)C1(Cl)C2(Cl)Cl (stereo not given)	-21.1%	x	-8.0%	u	x	-10.6%
NC(CO)Cc1ccccc1 (stereo not given)	5.5%	40.9%	x	-7.2%	3.8%	-20.9%
COC(=O)C1=C(c2ccc(OCc3ccccc3)cc2)C[C@@H]2CC[C@H]1N2C(=O)NCc1cccc(OC)c1	-23.8%	-5.3%	0.7%	18.4µM*	-0.1%	20.6µM*
NCC[C@H](O)C(=O)N[C@@H]1C[C@H](N)[C@@H](O[C@H]2O[C@H](CN)[C@@H](O)[C@H](O)[C@H]2N)[C@H](O[C@@H]2O[C@H](CO)[C@@H](O)[C@H]2O)[C@H]1O	x	x	x	-3.9%[21.1 µM]	x	-0.8%[21.1 µM]
CC(C)c1ccc(NC(=O)C2CCC(CNS(=O)(=O)c3ccc4c(c3)CCCC(=O)N4)CC2)cc1 (stereo not given)	4.3%	-3.9%	x	13µM*	-2.6%	16.4µM*
N#Cc1cn(C2OC(CO)C(O)C2O)c2ncnc(N)c12 (stereo not given)	-9.1%	x	1.1%	0.0146µM*	x	0.0146µM*
COc1ccc(C(CC(=O)c2ccc3c(c2)OCO3)c2c(O)c3ccccc3oc2=O)cc1OC (stereo not given)	x	x	1.5%	-18.6%	x	23.1µM*
CSc1ncc(/C=C2/C(=O)NC(=O)N(C3CCCCC3)C2=O)cn1	20µM*	-1.7%	10.6µM*	-2.3%	-2.9%	7.0%
CC1NCCOC1c1ccccc1 (stereo not given)	6.1%	-22.3%	x	-0.7%	6.4%	-6.4%
CCCCCn1c(=O)c(C(=O)NCc2ccco2)c(O)c2ccccc21	0.4%	-1.1%	-2.1%	u	-4.8%	16.4µM*
O=C(COc1ccc(Br)cc1)N1CCN(Cc2c[nH]c3ccccc23)CC1	-9.5%	-10.5%	0.4%	1.3µM*	-3.5%	2.31µM*
CN1CC[C@@]2(CCCN(C(=O)c3csnn3)C2)C1	44.7µM*	3.0%	x	2.2%	x	-14.2%
CCCCN1CCC(O)(c2ccccc2)C(C(=O)c2ccccc2)C1 (stereo not given)	u	-2.3%	u	2.91µM*	2.5%	2.91µM*
CC(C)CN1CCC2(CC1)CCN(S(C)(=O)=O)CC2	4.2%	-13.2%	x	u	x	9.2%
Cc1ccc(OCCOc2cccc(C=C3C(=O)NC(=O)NC3=O)c2)c(C)c1	u	u	5.32µM*	u	79.4µM*	u
COCCn1c(O)c(/C=N/NC(=O)CSC(=S)N2CCCC2)c(=O)[nH]c1=S	5.8%	-13.3%	-10.9%	-6.7%	4.5%	9.7%
Cc1ccc(CNC(=O)C(=O)NCC(c2cccnc2)N2CCN(c3ccc(F)cc3)CC2)cc1 (stereo not given)	3.6%	-7.6%	x	4.11µM*	-3.9%	3.26µM*
CSc1ccc(CN2CCN(C(=O)Cc3ccccc3)CC2)cc1	-8.5%	x	-12.7%	u	x	-19.9%
Clc1ccc2c(c1)C(OC1CN3CCC1CC3)c1ccccc1CS2 (stereo not given)	1.0%	-1.6%	-10.4%	16.4µM*	7.1%	14.6µM*
CC(C)c1ccc(N2C(=O)NC(=O)/C(=C/c3cnc(-c4ccccc4)nc3)C2=O)cc1	35.5µM*	26.8%	11.9µM*	u	u	u
O=C(NCc1ccc(Cl)cc1)C(=O)NCC(c1cccnc1)N1CCN(c2ccccc2)CC1 (stereo not given)	-4.2%	-15.5%	x	9.2µM*	3.9%	7.31µM*
Oc1ccccc1Cl	-7.9%	-2.7%	5.1%	7.4%	0.3%	4.3%
Cc1ccc(S(=O)(=O)N2CCCCC2)cc1NC(=O)Nc1ccc(Cl)cc1Cl	-19.2%	44.2%	-5.2%	2.59µM*	-2.7%	u
C/C(=N\Nc1ccccc1)c1c(O)n(-c2ccccc2)c(=O)[nH]c1=O	-5.2%	-6.7%	3.9%	7.8%	7.7%	-6.8%
SMILES	VDR inhibitor	GCN5L2 inh	PLK1 PBD block	DT40 TDP1 CPT	TDP1 inh	TDP1 cell noCPT
O=c1c2ccccc2nc(-c2ccccc2)n1-c1ccccc1	-15.6%	-2.1%	1.3%	u	x	8.2µM*
Cc1cccc(C)c1-n1nnnc1C(C1CC1)N1CCC(n2c(=O)[nH]c3ccccc32)CC1 (stereo not given)	x	x	-2.4%	u	x	u
CN1C(=O)C(=Cc2sc(=O)n(-c3ccccc3)c2N(C)C)C(=O)N(C)C1=O	-25.2%	1.2%	23.4%	16.4µM*	-1.4%	u
CC1=CC(C)CC(C)OC(=O)CC(c2ccc(O)cc2)NC(=O)C(Cc2c(Br)[nH]c3ccccc23)N(C)C(=O)C(C)NC(=O)C(C)C1 (stereo not given)	-19.7%	x	-1.7%	0.0259µM*	x	0.0146µM*
C=C(C)C(N)=O	x	x	x	x	16.1%	x
CCCc1nc(SC)ncc1C(=O)Nc1ccc(Cl)cc1C(=O)c1ccccc1	9.6%	-13.2%	x	u	6.2%	23.1µM*
O=C(Cn1cc(C(=O)c2ccccc2)c2ccccc21)NCc1ccco1	7.9%	0.7%	-12.5%	-13.8%	9.8%	-25.0%
CS(=N)(=O)CC[C@H](N)C(=O)O (stereo not given in full)	5.0%	-3.3%	x	x	4.8%	x
Fc1ccc(Cn2nnnc2CN2CCC(n3nnc4cc(C(F)(F)F)ccc43)CC2)cc1	4.7%	-1.6%	-1.3%	18.4µM*	x	u
CCOP(=O)(OCC)C(NC(=O)Nc1ccc(Cl)c(Cl)c1)c1ccccc1 (stereo not given)	6.9%	-11.8%	-0.5%	u	-0.6%	16.4µM*
Cc1ccccc1C(=O)Nc1cc(-c2ccc(Cl)cc2)nn1-c1ccccc1	12.3%	-13.2%	x	u	-2.7%	u
CCOP(=O)(OCC)C(Cc1ccccc1)NC(C)=O (stereo not given)	-1.0%	-0.6%	1.4%	0.5%	x	-11.0%
COc1cc(O)cc2c1C(=O)O[C@@H](C)CCCC(=O)CCCCC2	-21.1%	-1.0%	-11.9%	u	x	u
O=C(COc1ccc(Cl)cc1)N(c1ccc(Cl)cc1)C1CN2CCC1CC2 (stereo not given)	-8.5%	2.2%	2.2%	u	x	16.4µM*
Cc1nc2cc(OC(=O)N(C)Cc3cccc(-c4ccncc4)c3)ccc2s1	x	x	-4.8%	u	x	18.4µM*
C[C@]12CCC3C(CC[C@]4(O)CC(O)CC[C@@]34C=O)[C@]1(O)CCC2C1=CC(=O)OC1 (stereo not given in full)	7.6%	11.2%	x	10.2%	-6.2%	-20.9%
Cc1ccc(N2Cc3ccccc3C2=N)cc1[N+](=O)[O-]	-1.4%	-5.4%	-1.4%	7.6%	3.6%	-5.9%
CC(C)NC(=O)N1CC[C@@]2(CCCNC2)C1	-2.2%	7.8%	x	-0.1%	x	-0.1%
